Data from PubChem BioAssay (Tox21).
Values joined by “and” are separate entries in the source; they are usually repeats but may differ in a detail not shown here. Identical values can stand only once. Records with an inconclusive call do not appear. A call without a number means that no potency is given here. A structure can be active in one record and inactive in another. Active and inactive are the calls of the source. Unless noted, calls follow the shape of the dose curve; as a rule, active = well fitted curve in the direction sought with a large enough effect in the repeat runs; inconclusive = weak or mixed curves; inactive = no such curve, though single readings can be large; an effect the other way counts as inactive or inconclusive.

What was measured:
[1] = qHTS assay to identify small molecule antagonists of the estrogen related receptor (ERR) signaling pathway from Tox21 library - cell viability counter screen (AID 1224834); also: nearly all actives have a fitted effect of over 30% in size
Method in brief: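 After 17.5 h of compound exposure at 37 C, ERR cells are incubated with CellTiter-Fluor for 30 min and fluorescence intensity serves as the viability measure.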

[2] = target: Luciferin 4-monooxygenase (Photinus pyralis) (UniProt P08659); assay: qHTS assay to identify small molecule inhibitors of firefly luciferase (AID 1224835); also: nearly all actives have a fitted effect of over 25% in size
Method in brief: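 Quantitative HTS format; KM concentrations of both substrates. Purified P. pyralis FLuc activity quantified from luminescence images.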

[3] = qHTS assay to identify small molecule agonists of the constitutive androstane receptor (CAR) signaling pathway - cell viability counter screen (AID 1224836); also: nearly all actives have a fitted effect of over 45% in size
Method in brief: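 HepG2 cells stably carrying hCAR and a CYP2B6-2.2kb reporter; 15-concentration compounds plus PK11195 (final 0.75 uM), 23 hr at 37 C/5% CO2. Viability read by CellTiter-Fluor fluorescence.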

[4] = qHTS assay to identify small molecule antagonists of the constitutive androstane receptor (CAR) signaling pathway - cell viability counter screen (AID 1224837); also: nearly all actives have a fitted effect of over 45% in size
Method in brief: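 Counter screen run in HepG2-CYP2B6-hCAR cells: 4 hr settle, compound titration (15 concentrations) with 50 nM CITCO, 23 hr at 37 C/5% CO2, CellTiter-Fluor fluorescence.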

[5] = target: Nuclear receptor subfamily 1 group I member 3 (Homo sapiens) (UniProt Q14994); assay: qHTS assay to identify small molecule agonists of the constitutive androstane receptor (CAR) signaling pathway (AID 1224839); also: nearly all actives have a fitted effect of over 15% in size
Method in brief: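 HepG2 cells stably co-transfected with hCAR and a CYP2B6-2.2kb luciferase reporter; compounds at 15 concentrations with 0.75 uM PK11195 present. After 24 hr at 37 C, luciferase read by ONE-Glo luminescence.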

[6] = qHTS assay to identify small molecule antagonists of the estrogen related receptor signaling pathway with the pleiotropic PPARgamma coactivator (PGC) from Tox21 10K library - cell viability counter screen (AID 1224840; active = well fitted cell-killing curve with a large enough effect in the repeat runs, not every such curve was filed as active; also: nearly all actives have a fitted effect of over 40% in size)
Method in brief: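 Following seeding of 2,000 PGC/ERR cells/well and 6 hours' incubation, test compounds were delivered in DMSO. The plates then sat 17.5 hours at 37 C before a fluorogenic live-cell protease reagent (CellTiter-Fluor) was read after 30 min.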

[7] = qHTS assay to identify small molecule agonists of the estrogen related receptor signaling pathway with the pleiotropic PPARgamma coactivator (PGC) from Tox21 10K library (AID 1224842); also: nearly all actives have a fitted effect of over 15% in size
Method in brief: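 PGC/ERR reporter cells (NTP line) were seeded 2,000 per well, rested 6 h at 37 C/5% CO2, then pin-dosed with compounds in DMSO for 18 h at 37 C; luciferase read by One-Glo luminescence after 30 min at room temperature.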

[8] = target: Nuclear receptor subfamily 1 group I member 3 (Homo sapiens) (UniProt Q14994); assay: qHTS assay to identify small molecule antagonists of the constitutive androstane receptor (CAR) signaling pathway (AID 1224838);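 also: HepG2 cells stably expressing hCAR with CYP2B6 luciferase reporter stimulated by CITCO; nearly all actives have a fitted effect of over 40% in size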
Method in brief: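 Cell line: HepG2 double-stable for hCAR and CYP2B6-2.2kb reporter. Agonist: CITCO, 50 nM final. Compounds: 15 concentrations, 24 h, 37 C. Detection: ONE-Glo luminescence.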

[9] = qHTS assay to identify small molecule antagonists of the estrogen related receptor signaling pathway with the pleiotropic PPARgamma coactivator (PGC) from Tox21 10K library (AID 1224841; call rule not given here; also: actives are mostly falling curves and most rising ones were filed inactive; nearly all actives have a fitted effect of over 50% in size)
Method in brief: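 qHTS antagonist format: PGC/ERR cells, 2k/well, compound in DMSO by pin transfer after 6 h attachment, 18 h treatment at 37 C, One-Glo luminescence read at 30 min.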
Potency is read from the fitted curve at half-maximal effect.

Nuclear receptor subfamily 1 group I member 3 (Homo sapiens), sequence (Q14994 whole entry, looked up): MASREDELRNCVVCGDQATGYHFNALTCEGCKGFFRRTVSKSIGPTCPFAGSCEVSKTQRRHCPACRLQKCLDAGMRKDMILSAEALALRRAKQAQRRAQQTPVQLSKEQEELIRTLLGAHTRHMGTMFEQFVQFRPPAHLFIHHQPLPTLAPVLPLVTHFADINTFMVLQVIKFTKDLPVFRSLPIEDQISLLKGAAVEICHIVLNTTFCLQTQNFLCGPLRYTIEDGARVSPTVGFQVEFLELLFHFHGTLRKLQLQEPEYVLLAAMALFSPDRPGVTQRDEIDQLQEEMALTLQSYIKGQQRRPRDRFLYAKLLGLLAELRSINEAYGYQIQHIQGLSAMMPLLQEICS
Luciferin 4-monooxygenase (Photinus pyralis), sequence (P08659 whole entry, looked up): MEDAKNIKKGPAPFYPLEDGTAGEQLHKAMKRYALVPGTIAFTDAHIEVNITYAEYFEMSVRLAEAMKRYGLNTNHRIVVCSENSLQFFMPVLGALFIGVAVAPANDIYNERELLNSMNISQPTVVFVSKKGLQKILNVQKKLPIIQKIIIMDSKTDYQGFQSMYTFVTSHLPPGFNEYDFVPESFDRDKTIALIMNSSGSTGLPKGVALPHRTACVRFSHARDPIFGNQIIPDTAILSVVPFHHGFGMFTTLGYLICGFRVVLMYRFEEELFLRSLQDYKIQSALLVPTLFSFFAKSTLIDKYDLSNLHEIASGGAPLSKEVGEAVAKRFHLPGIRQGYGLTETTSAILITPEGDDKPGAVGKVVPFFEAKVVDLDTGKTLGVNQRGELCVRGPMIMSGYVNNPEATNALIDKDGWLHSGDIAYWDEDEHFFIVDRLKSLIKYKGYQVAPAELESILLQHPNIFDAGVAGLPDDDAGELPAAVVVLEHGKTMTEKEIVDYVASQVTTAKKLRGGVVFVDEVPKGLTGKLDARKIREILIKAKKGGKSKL

SMILES | Potency [1] | Potency [2] | Potency [3] | Potency [4] | Potency [5] | Potency [6] | Potency [7] | Potency [8] | Potency [9]
CC(C)OC(=O)C(C)(C)Oc1ccc(C(=O)c2ccc(Cl)cc2)cc1 | inactive | 34.7 µM (active) | inactive | inactive | 54.5 µM (active) and 26.6 µM (active) | inactive | – | – | –
COC(=O)CCC(=O)OC | inactive | inactive | inactive | inactive | inactive | inactive | inactive | – | –
C#C[C@]1(O)CC[C@H]2[C@@H]3CCC4=Cc5oncc5C[C@]4(C)[C@H]3CC[C@@]21C | 30.6 µM (active) and 26.6 µM (active) | inactive | inactive | inactive | – | 48.6 µM (active) and inactive | inactive | – | –
CN(C)C(=N)N=C(N)N | inactive | – | inactive | inactive | inactive | – | – | – | –
O=C(c1ccc(OCCN2CCCCC2)cc1)c1c(-c2ccc(O)cc2)sc2cc(O)ccc12 | 30.7 µM (active) and 48.6 µM (active) and 18.8 µM (active) | – | – | – | inactive | 24.4 µM (active) and 30.6 µM (active) | – | – | –
COc1cccc2c1C(=O)c1c(O)c3c(c(O)c1C2=O)C[C@@](O)(C(=O)CO)C[C@@H]3O[C@H]1C[C@H](N)[C@H](O)[C@H](C)O1 | 2.17 µM (active) and 6.68 µM (active) | 15.5 µM (active) | 6.85 µM (active) and 6.68 µM (active) | 2.17 µM (active) and 5.96 µM (active) | inactive | – | 216 nM (active) and 596 nM (active) | – | –
c1ccc2c(c1)Oc1ccccc1S2 | inactive | 72.1 µM (active) | inactive | inactive | inactive | – | – | – | –
COc1ccc(C(=O)CC(=O)c2ccc(C(C)(C)C)cc2)cc1 | – | 13.6 µM (active) and inactive | inactive | inactive | inactive | – | – | inactive | –
CN(C)CCN(Cc1cccs1)c1ccccn1 | inactive | inactive | inactive | inactive | – | inactive | – | – | –
Cc1[nH]c(=O)c(C#N)cc1-c1ccncc1 | – | inactive | inactive | inactive | inactive | – | – | inactive | –
CNCCCC12CCC(c3ccccc31)c1ccccc12 | 61.1 µM (active) and inactive | inactive | – | – | – | – | – | 21.7 µM (active) and inactive | –
C=C(C)C(=O)OCCOC(=O)C(=C)C | inactive | inactive | inactive | inactive | inactive | – | inactive | – | inactive
CC(C)=CCC/C(C)=C\CO | inactive | inactive | inactive | inactive | – | inactive | – | – | –
O=C=Nc1ccc(Cc2ccc(N=C=O)cc2)cc1 | inactive | inactive | inactive | inactive | – | inactive | inactive | – | –
c1cc(-c2ccncc2)ccn1 | inactive | inactive | inactive | inactive | inactive | inactive | – | – | –
Nc1ccc(Cl)cc1Cl | inactive | inactive | inactive | inactive | – | inactive | inactive | – | –

SMILES | Potency [1] | Potency [2] | Potency [3] | Potency [4] | Potency [5] | Potency [6] | Potency [7] | Potency [8] | Potency [9]
S=C(NC1CCCCC1)NC1CCCCC1 | 13.7 µM (active) | inactive | inactive | inactive | inactive | – | inactive | – | –
O=C(c1ccccc1)c1ccc(O)cc1O | 69.9 µM (active) and inactive | 89.4 µM (active) | inactive | – | 61.1 µM (active) | – | – | inactive | –
COc1ccccc1/C=C/C=O | – | inactive | inactive | inactive | – | – | – | – | –
C#C[C@]1(O)CC[C@H]2[C@@H]3CCc4cc(OC)ccc4[C@H]3CC[C@@]21C | inactive | inactive | inactive | inactive | 27.3 µM (active) and 23.7 µM (active) | inactive | – | – | inactive
CCCCCCCCCCCO | inactive | – | inactive | inactive | inactive | inactive | inactive | inactive | –
O=P(O)(O)O | inactive | – | inactive | inactive | – | inactive | – | – | –
CN(C)CCC=C1c2ccccc2CCc2ccccc21 | 68.6 µM (active) and 48.6 µM (active) and inactive | inactive | – | – | inactive | 48.6 µM (active) and inactive | – | – | –
CCC(C)(O)CCCC(C)C (centres undefined) | inactive | inactive | inactive | inactive | inactive | inactive | – | – | –
CCC(C)OC(=O)c1ccc(O)cc1 (centres undefined) | inactive | – | inactive | inactive | 61.5 µM (active) and 54.5 µM (active) | inactive | – | – | –
COC(C)COC(C)COC(C)CO (centres undefined) | – | inactive | inactive | inactive | inactive | inactive | inactive | inactive | –
O=C(Nc1ccc(Cl)cc1)Nc1ccc(Cl)c(Cl)c1 | – | 5.62 µM (active) and 10 µM (active) and 9.77 µM (active) | 17.2 µM (active) | 15.4 µM (active) | 3.44 µM (active) and 4.22 µM (active) | – | inactive | inactive | 12.1 µM (active) and inactive
CC(C)(C)NC(=O)[C@H]1CC[C@H]2[C@@H]3CC[C@H]4NC(=O)C=C[C@]4(C)[C@H]3CC[C@]12C | – | inactive | inactive | inactive | inactive | inactive | – | inactive | –
Oc1ccc(O)cc1 | – | inactive | inactive | inactive | 30.5 µM (active) and 34.4 µM (active) | inactive | – | – | –
CCC(C)c1ccccc1O (centres undefined) | – | inactive | inactive | inactive | inactive | inactive | inactive | – | –
O=C(c1ccccc1)c1ccccc1O | – | inactive | inactive | inactive | inactive | – | inactive | inactive | –
